Screens (PubChem)
EP2 modulator: modulates human prostaglandin E2 receptor EP2 signaling. EP2-expressing cells, cAMP HTRF FRET, PGE2 co-stimulation. hit rate 0.83% among 260,000. P43116. induction, % at 25 µM. AID 940;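 active = compounds whose cAMP rise, as percent of the full-agonist control response, exceeds 60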;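 note: rat C6 glioma line stably carrying human EP2 under a CMV promoter; the protocol text gives 20 µM as final concentration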
CHT allo act: human CHT allosteric activation; B-score at 10 µM; Q9GZV3; CHT-expressing cells, membrane potential dye, choline EC20; hits give high values; LV-AA mutant CHT in HEK293 cells; AID 488977; hit rate 0.49% among 310,000;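 active = initial fluorescence not abnormally high and integrated response B-score, plate-corrected, over 3 SD above library mean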
Target sequence (Q9GZV3 whole entry, looked up): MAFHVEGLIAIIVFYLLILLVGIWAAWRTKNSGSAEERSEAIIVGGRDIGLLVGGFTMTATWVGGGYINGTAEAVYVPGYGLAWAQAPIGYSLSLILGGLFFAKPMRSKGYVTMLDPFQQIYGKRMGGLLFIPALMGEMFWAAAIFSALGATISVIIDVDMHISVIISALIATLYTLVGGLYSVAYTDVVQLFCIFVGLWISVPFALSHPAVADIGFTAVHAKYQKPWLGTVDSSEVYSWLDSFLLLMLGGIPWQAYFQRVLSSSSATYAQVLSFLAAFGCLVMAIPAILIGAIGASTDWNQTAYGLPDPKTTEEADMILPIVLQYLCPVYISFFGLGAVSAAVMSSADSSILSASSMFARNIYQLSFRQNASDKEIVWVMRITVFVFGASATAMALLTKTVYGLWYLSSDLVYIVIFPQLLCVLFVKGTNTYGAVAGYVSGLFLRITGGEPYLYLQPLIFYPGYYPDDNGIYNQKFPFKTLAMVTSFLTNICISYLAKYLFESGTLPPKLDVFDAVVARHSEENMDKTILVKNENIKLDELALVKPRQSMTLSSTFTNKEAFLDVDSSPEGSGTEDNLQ
CHT inh: human CHT choline transport inhibition. Q9GZV3. CHT-expressing cells, membrane potential dye, choline response; hits give low values. B-score at 10 µM. hit rate 0.86% among 310,000. AID 488975;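 active = B-score over 3 SD under the library average, and starting fluorescence ratio not unusually high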;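 note: choline stimulus applied at its EC90 after an EC20 pre-addition; B-score computed on integrated fluorescence ratio after choline addition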
EP2 antag: blocks the human prostaglandin E2 receptor EP2; inhibition, % at 25 µM; hit rate 0.52% among 260,000; P43116; C6 glioma cells expressing human EP2, cAMP TR-FRET; cells stimulated with saturating PGE2;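 active = percent inhibition above 40 after rounding to a whole number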;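 note: rat C6 glioma host cells with rolipram phosphodiesterase inhibitor present; the protocol text gives 20 µM as final concentration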
CHT act confirm: human CHT activation, confirmatory screen. shares compounds with CHT allo act. CHT-expressing cells, membrane potential dye fluorescence (FDSS); % of choline EC20–EC90 response window; HEK293 expressing CHT LV-AA mutant; choline added at its EC20. activation, % at 10 µM. hit rate 91% among 2,500;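 active = primary screen active, with duplicate mean activation above negative control mean plus 3 SD, cut at about 11% in these data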
HEK293 MP dye: activity in parental HEK293 cells lacking CHT; shares compounds with CHT allo act; membrane potential dye fluorescence (FDSS); measured after EC20 choline addition; ratio readout change at 10 µM, hits read low; hit rate 62% among 2,500;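 active = duplicate-averaged ratio beyond 3 SD from buffer wells, up or down, though filed actives are nearly all decreases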
Of the large screens only hits and unclear results are named; the others gave an inactive call (follow-up assays come after a bar, where shown). Rows were chosen to be rich in hits. Some 2% of all compounds tested hit in one or more screens of this group.

COc1ccc2c(c1)C(C)=CC(C)(C)N2S(=O)(=O)c1ccc(C)cc1	CHT allo act 7.9 | CHT act confirm 40.6 | HEK293 MP dye inactive
Cc1nc2ccccc2c(=O)n1CCc1ccccc1	none (no result: EP2 modulator, EP2 antag)
CCOc1ccc(NS(=O)(=O)c2cnc(Cl)c(Cl)c2)cc1	none
O=C(N/N=C/c1c[nH]c2ccccc12)c1cc(-c2ccc(-c3ccccc3)cc2)n[nH]1	none
COc1ccccc1NC(=O)CSc1nc(-c2ccccc2)nc2c1CCCC2	none (no result: CHT allo act, CHT inh)
Cn1c(CN2CCOCC2)nnc1SCC(=O)Nc1ccc(F)cc1F	none (no result: CHT allo act, CHT inh)
C/C(=N\NC(=O)c1c(C)nc2ccccn12)c1ccco1	CHT allo act 10.2 | CHT act confirm 15.3 | HEK293 MP dye inactive
COc1ccc(CNC(=O)c2cnn3c(C)cc(C)nc23)cc1	none (no result: CHT allo act, CHT inh)
CC(NC(=O)C1CCCC1)c1ccc(Br)cc1 (stereo unspecified)	none (no result: EP2 modulator, EP2 antag)
CCCC12CN(C(=O)c3ccc([N+](=O)[O-])cc3)CC(C)(CN(C(=O)c3ccc([N+](=O)[O-])cc3)C1)C2=O	none | CHT act confirm 44.7 | HEK293 MP dye inactive
COc1ccc(CCNCc2ccc(OCc3ccc(Cl)nc3)c(OC)c2)cc1OC	CHT allo act 7.79 | CHT act confirm 36.8 | HEK293 MP dye inactive
CN(C)C(/C=C/Nc1cccc(Br)c1)=C(C#N)C#N	none | CHT act confirm 49.1 | HEK293 MP dye -42.4
Cc1cccc(-c2cc3nc(C)cc(NCCCN(C)C)n3n2)c1	none | CHT act confirm 32.5 | HEK293 MP dye -61.6
CCCCn1cnc2cc(NCc3ccncc3)ccc21	none | CHT act confirm 43.5 | HEK293 MP dye -43.1
COc1ccc(-c2noc(CN3CCCCC3c3nccn3C)n2)cc1 (stereo unspecified)	CHT allo act 11.3 | CHT act confirm 49.2 | HEK293 MP dye inactive
O=C(N/N=C/c1ccc([N+](=O)[O-])o1)c1ccncc1	none | CHT act confirm 56.3 | HEK293 MP dye -47.4
COc1ccc(C(=O)NC2CC3CCC(C2)N3Cc2ccccc2)cc1OC (stereo unspecified)	none (no result: CHT allo act, CHT inh)
Cc1cc(C)n2ncc(C(=O)NCc3cccnc3)c2n1	none | CHT act confirm 41.5 | HEK293 MP dye -37.8
Cc1nc2ccccn2c1C(=O)N/N=C/c1ccc([N+](=O)[O-])o1	none | CHT act confirm 31.2 | HEK293 MP dye -39.2
Cc1ccc(-n2c(SCCN)nnc2-c2cccc(C)c2)cc1	none | CHT act confirm 17.4 | HEK293 MP dye inactive
CCOC(=O)c1sc(=S)n(-c2ccc(OC)cc2)c1N	none | CHT act confirm 13.3 | HEK293 MP dye inactive
Cc1cc(N2CCCN(C)CC2)nc2cc(Cl)ccc12	none | CHT act confirm 35.0 | HEK293 MP dye -49.9
COc1ccccc1CN(Cc1cc2cc(C)ccc2[nH]c1=O)C(=O)N(C)C	none (no result: CHT allo act, CHT inh)
CCOC(=O)C(C)Sc1nnc(NC(=O)c2ccc(C)c([N+](=O)[O-])c2)s1 (stereo unspecified)	none
Cc1ccc(C(C)C)c(OCC(=O)Nc2ccc3c(c2)nc(CCN2CCCCC2)n3C)c1	none (no result: EP2 modulator, EP2 antag) | CHT act confirm 24.7 | HEK293 MP dye -26.9
CS(=O)(=O)c1ccc2nc(NC(=O)Cc3cccs3)sc2c1	none (no result: CHT allo act, CHT inh)
Cc1ccc2nc(SCC(=O)N3CC(=O)Nc4ccccc43)c(C#N)cc2c1	none (no result: CHT allo act, CHT inh)
CCn1c(SCC(=O)Nc2ccccc2C(=O)OC)nnc1-c1cccnc1	none (no result: CHT allo act, CHT inh)
CC[n+]1c(C)sc2c(C)cc(C)cc21	CHT allo act 7.83 | CHT act confirm 62.2 | HEK293 MP dye -59.7
CC(C)(C)S(=O)(=O)/C(C#N)=N/Nc1ccc(S(N)(=O)=O)cc1	none
Cc1nn(-c2ccccn2)c2nc(-c3cccs3)cc(C(=O)NCc3ccco3)c12	none | CHT act confirm 19.4 | HEK293 MP dye inactive
CC(=O)c1ccc(N2CCN(C(=O)C3CCCN3S(=O)(=O)c3cccc4nsnc34)CC2)cc1 (stereo unspecified)	none (no result: EP2 modulator, EP2 antag)
CCN1CCN(c2cc3c(cc2F)c(=O)c(S(=O)(=O)c2ccccc2)cn3C)CC1	CHT allo act 8.36 (no result: EP2 modulator, EP2 antag) | CHT act confirm 77.4 | HEK293 MP dye -98.7
Cc1ccc(S(=O)(=O)c2cn(C)c3cc(N4CCN(C)CC4)c(F)cc3c2=O)c(C)c1	CHT allo act 9.07 (no result: EP2 modulator, EP2 antag) | CHT act confirm 74.1 | HEK293 MP dye -83.9
Cc1cc(C)c(/C=N/NC(N)=O)c(C)c1/C=N/NC(N)=O	CHT allo act 6.41 | CHT act confirm 46.9 | HEK293 MP dye -61.7
Nc1nonc1C(=O)N/N=C/c1cc2c(cc1[N+](=O)[O-])OCO2	none (no result: EP2 modulator, EP2 antag)
O=C(Nc1cccc(S(=O)(=O)N2CCCCC2)c1)c1ccccc1NS(=O)(=O)c1ccc(F)cc1	none
CCn1cc(S(=O)(=O)c2ccc(OC)cc2)c(=O)c2cc(F)c(N3CCN(C)CC3)cc21	none (no result: EP2 modulator, EP2 antag) | CHT act confirm 59.4 | HEK293 MP dye -47.7
Cc1cccc(Nc2nc(NCc3ccco3)nc(N)c2[N+](=O)[O-])c1	none
O=c1cc(-c2ccncc2)oc2ccccc12	none | CHT act confirm 45.8 | HEK293 MP dye -48.5
Cc1cc(NC(=O)c2cccc3c2C(=O)N(C2CCCCC2)C3)ccc1Br	none (no result: EP2 modulator, EP2 antag)
O=C1NC2(CCN(Cc3ccc(N4CCCC4)c(F)c3)CC2)Oc2ccccc21	none (no result: CHT allo act, CHT inh)
OC(C#CCCN1CCCCC1)(c1ccccc1)C1CCCCC1 (stereo unspecified)	CHT allo act 7.48 | CHT act confirm 17.8 | HEK293 MP dye inactive
COc1ccc(C(=O)N2CCC[C@H](Cn3cc(C(=O)NCc4ccccc4F)nn3)C2)o1	none (no result: CHT allo act, CHT inh)
O=C(N/N=C/c1cc([N+](=O)[O-])ccc1O)c1ccncc1	none | CHT act confirm 36.2 | HEK293 MP dye -38.8
O=S(=O)(Nc1nc(-c2ccccc2)cs1)c1cc(Cl)ccc1Cl	none (no result: EP2 modulator, EP2 antag)
C=CCNC(=O)C1CCN(S(=O)(=O)c2cc(Cl)ccc2Cl)CC1	none (no result: CHT allo act, CHT inh)
Cn1c2c(c3ccccc31)CCSC2=O	none
CCOC(=O)C1(Cc2ccccc2C)CCCN(C(=O)c2ccccn2)C1 (stereo unspecified)	none
NC(=O)C1CCN(C(=O)C2CC(c3c(F)cccc3Cl)=NO2)CC1 (stereo unspecified)	none (no result: CHT allo act, CHT inh)
O=C(COc1ccccc1/C=C1/NC(=O)NC1=O)Nc1ccccc1	none
CCCCOC(=O)c1ccc(NC(C)=O)cc1	none
COc1cc2c(cc1NC(=O)COCC(=O)O)oc1ccccc12	none (no result: EP2 modulator, EP2 antag) | CHT act confirm 46.3 | HEK293 MP dye -44.9
O=C(COc1ccc(CN2CCN(C3CCCCC3)C(=O)C2)cc1)N1CCCC1	none (no result: CHT allo act, CHT inh)
CCCC(N)CCCCCC(=O)O (stereo unspecified)	none (no result: CHT allo act, CHT inh)
Cn1c(=NC(=O)C2=NNC(=O)CC2)sc2ccccc21	CHT allo act 6.86 | CHT act confirm 54.2 | HEK293 MP dye -32.3
CCN(CC)CCCNc1cc(C)nc2cc(-c3cccs3)nn12	CHT allo act 9.09 | CHT act confirm 62.0 | HEK293 MP dye -84.2
CC(C)(C)n1nnnc1CN1CCc2nc(N3CCOCC3)[nH]c(=O)c2C1	none (no result: CHT allo act, CHT inh)
CN(C)CCCNc1cc(-c2ccccc2)nc2cc(-c3cccc(F)c3)nn12	none (no result: EP2 modulator, EP2 antag)
